The structures appear in SMILES notation. Calls of active or inactive are those of the source.

For test [1], the system named is PRMT1 (protein arginine N-methyltransferase 1). The test can be described thus: PRMT1 binders on small-molecule microarrays, primary screen, biochemical, small-molecule microarray, 635 nm fluorescence (AID 1088).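 Also: binding of Prmt1 protein to compounds spotted on small-molecule microarray slides.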 The following applies: small-molecule microarray binding, higher = more signal.
The nature of test [2]: yeast growth modulation, basal conditions, primary screen, YJM789 clinical isolate, OD600, 24 h (AID 1089).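 Also: growth of clinical yeast isolate S. cerevisiae YJM 789 seeded 1000 cells per well; test concentration not given here.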 The conditions noted are these: S. cerevisiae YJM789 growth, higher = more signal, called active from +8 up or from −8 down.
The nature of test [3]: fission yeast growth modulation, primary screen, strain 972, OD600, 24 h, no modulator (AID 1090).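 Also: basal condition with compound alone and no growth modifier present; test concentration not given here.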 The conditions noted are these: S. pombe 972 growth, higher = more signal, called active from +8 up or from −8 down.
Test [4] in a line: S. cerevisiae growth modulation with rapamycin, primary screen, strain BY4716, OD600, 96 h (AID 1091). Also: test concentration not given here. The conditions noted are these: higher = more signal, called active from +8 up or from −8 down.
For test [5], the target named is Torsin-1A-interacting protein 2 (Homo sapiens) (UniProt Q8NFQ8). The test can be described thus: LULL1 binders on small-molecule microarray, primary screen, cell lysate, human LULL1 lysate, 635/667 nm fluorescence (AID 1092).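 Also: probe is lysate of COS7 cells overexpressing human LULL1; score merges per-feature 667 nm fluorescence with signal-to-noise.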 The following applies: hLULL1 lysate binding, 635 nm fluorescence, higher = more signal.
Test [6] is described as follows: E. coli growth modulation, two-sided OD650, primary screen, E. coli filamentation project, strain DRC41, 24 h (AID 1093).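 Also: MC1000 strain lacking acrAB efflux and sulA so SOS filamentation is blocked; test concentration not given here.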 The following applies: OD650, 24 h, higher = more signal, called active from +8 up or from −8 down.
Test [7] in a line: small-molecule microarray binders of probe aLefty2, primary screen, biochemical, biotinylated probe, 635/667 nm fluorescence (AID 1094).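 Also: score merges spot fluorescence near 667 nm with spot signal-to-noise ratio.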 The following applies: higher = more signal.
Test [8] deals with Noggin (protein binding on small-molecule microarray). The test can be described thus: Noggin binders on small-molecule microarray, primary screen, biochemical, 635/667 nm fluorescence (AID 1095).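 Also: score merges 667 nm feature fluorescence with signal to noise over triplicate slides.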 The following applies: 635 nm fluorescence, higher = more signal.
The target in test [9] is Neurogenic locus notch homolog protein 3 (Homo sapiens) (UniProt Q9UM47). The test can be described thus: NOTCH3 binders on small-molecule microarray, primary screen, biochemical, 635/667 nm fluorescence (AID 1096). The following applies: NOTCH3 binding, 635 nm fluorescence, higher = more signal.
Test [10] can be described thus: small-molecule microarray binders of probe aEGFR, primary screen, biochemical, biotinylated probe, 635/667 nm fluorescence (AID 1097).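 Also: probe is a biotinylated anti-EGFR antibody binding compounds printed on slides; score combines fluorescence near 667 nm and signal to noise of each spot.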 The following applies: higher = more signal.

Torsin-1A-interacting protein 2 (Homo sapiens), sequence (Q8NFQ8 whole entry, looked up): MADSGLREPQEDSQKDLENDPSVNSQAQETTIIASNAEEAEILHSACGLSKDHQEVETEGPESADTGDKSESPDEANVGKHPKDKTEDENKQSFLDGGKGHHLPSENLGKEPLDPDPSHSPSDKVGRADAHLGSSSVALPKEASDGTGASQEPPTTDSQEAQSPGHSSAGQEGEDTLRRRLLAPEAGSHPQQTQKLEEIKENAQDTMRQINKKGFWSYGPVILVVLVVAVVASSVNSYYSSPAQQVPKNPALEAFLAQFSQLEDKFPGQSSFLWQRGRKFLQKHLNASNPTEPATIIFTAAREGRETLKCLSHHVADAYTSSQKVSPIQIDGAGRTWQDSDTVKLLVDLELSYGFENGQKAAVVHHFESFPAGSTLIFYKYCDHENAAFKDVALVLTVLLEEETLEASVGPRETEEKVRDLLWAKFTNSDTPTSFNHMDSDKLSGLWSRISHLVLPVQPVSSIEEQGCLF
Neurogenic locus notch homolog protein 3 (Homo sapiens), sequence (Q9UM47 whole entry, looked up): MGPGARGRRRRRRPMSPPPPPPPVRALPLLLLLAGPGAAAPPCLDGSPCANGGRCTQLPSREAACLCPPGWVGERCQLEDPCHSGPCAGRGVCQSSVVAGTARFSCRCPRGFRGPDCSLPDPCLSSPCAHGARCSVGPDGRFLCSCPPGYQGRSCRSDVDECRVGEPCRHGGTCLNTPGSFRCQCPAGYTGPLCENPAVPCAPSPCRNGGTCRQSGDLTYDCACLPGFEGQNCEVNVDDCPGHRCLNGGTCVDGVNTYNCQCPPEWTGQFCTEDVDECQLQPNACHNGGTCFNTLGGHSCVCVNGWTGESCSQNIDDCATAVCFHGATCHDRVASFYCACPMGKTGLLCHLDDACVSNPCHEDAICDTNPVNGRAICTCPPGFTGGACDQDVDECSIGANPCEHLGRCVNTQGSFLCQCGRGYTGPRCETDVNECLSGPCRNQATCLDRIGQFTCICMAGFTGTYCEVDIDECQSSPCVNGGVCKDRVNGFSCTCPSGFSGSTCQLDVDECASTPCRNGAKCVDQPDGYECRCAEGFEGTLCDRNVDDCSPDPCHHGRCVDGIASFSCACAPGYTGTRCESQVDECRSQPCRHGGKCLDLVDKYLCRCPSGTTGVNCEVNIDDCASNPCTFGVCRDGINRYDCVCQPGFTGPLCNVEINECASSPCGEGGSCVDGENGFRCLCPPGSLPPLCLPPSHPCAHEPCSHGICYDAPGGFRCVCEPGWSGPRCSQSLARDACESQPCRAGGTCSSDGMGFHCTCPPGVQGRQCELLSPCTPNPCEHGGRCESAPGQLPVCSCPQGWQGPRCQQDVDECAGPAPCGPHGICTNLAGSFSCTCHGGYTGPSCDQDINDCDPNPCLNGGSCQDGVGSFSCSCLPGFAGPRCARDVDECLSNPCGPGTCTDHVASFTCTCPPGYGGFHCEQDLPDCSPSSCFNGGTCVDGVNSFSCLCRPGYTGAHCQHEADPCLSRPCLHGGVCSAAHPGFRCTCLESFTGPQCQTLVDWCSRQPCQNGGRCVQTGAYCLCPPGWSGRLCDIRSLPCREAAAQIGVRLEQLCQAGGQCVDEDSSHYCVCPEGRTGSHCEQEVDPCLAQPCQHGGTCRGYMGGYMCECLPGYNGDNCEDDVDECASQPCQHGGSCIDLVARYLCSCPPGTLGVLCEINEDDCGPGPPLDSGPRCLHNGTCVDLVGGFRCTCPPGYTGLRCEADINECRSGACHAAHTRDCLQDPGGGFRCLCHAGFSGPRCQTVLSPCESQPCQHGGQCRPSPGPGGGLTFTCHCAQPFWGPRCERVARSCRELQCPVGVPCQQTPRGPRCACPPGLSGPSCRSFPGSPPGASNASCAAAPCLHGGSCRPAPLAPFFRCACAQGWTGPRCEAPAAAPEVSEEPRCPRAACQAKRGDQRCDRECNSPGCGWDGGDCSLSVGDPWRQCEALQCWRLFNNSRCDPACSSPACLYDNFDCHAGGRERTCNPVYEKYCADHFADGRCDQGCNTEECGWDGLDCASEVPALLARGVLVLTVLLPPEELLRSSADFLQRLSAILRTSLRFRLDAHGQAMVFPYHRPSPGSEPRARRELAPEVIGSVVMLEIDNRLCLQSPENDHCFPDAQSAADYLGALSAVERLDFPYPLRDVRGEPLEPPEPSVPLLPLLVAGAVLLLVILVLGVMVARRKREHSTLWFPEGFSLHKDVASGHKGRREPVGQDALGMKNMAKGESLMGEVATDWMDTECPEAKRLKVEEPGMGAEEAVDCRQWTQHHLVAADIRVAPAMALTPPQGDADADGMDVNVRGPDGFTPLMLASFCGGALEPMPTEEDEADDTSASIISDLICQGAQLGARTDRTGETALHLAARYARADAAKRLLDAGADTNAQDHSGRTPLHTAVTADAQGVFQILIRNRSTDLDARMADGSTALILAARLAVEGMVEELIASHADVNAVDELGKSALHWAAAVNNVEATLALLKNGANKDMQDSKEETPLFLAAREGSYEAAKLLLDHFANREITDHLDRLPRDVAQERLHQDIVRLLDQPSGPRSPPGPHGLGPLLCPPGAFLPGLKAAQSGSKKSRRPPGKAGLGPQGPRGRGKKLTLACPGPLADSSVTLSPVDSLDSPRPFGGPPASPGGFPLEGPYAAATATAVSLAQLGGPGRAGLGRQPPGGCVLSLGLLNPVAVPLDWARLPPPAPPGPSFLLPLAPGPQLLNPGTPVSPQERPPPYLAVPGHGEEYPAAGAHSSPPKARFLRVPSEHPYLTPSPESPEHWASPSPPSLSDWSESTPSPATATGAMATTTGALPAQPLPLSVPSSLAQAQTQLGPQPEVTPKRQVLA

As for `C=C[C@H](C)[C@@H](OC(=O)Nc1ccc(SC)cc1)c1ccc(O)c2ccccc12`, the composite z-score in test [1] was 1.28; in [5], 1.89; in [7], -0.0159; in test [8], 0.936; in test [9] it was 1.11; in [10] it was 0.137. In addition, the z-score in test [2] is -24.3 (active); in test [3] it was -20.7 (active); in [4] it was -1.88 (inactive); in test [6], 1.22 (inactive).

As to `CCOC(=O)C[C@H]1[C@H](OC(=O)c2ccc(C(=O)c3ccccc3)cc2)[C@@H](NC(=O)Cc2ccc(OC)cc2)c2cc(OCCCO)ccc2N1C(=O)c1ccc2ccccc2n1`, the composite z-score in [1] was 0.794; in [5] it was 1.6; in test [7] it was 0.0768; in test [8], 0.666; in [9], 1.16; in test [10], 0.0182. Further, the z-score in [2] is 0.328 (inactive); in [3], -0.22 (inactive); in test [4] it was 0.605 (inactive); in [6] it was 0.213 (inactive).

On to `COc1cc2c(cc1OC)CN(C(=O)[C@H]1[C@@H]3C(=O)O[C@@H](c4ccccc4)[C@@H](c4ccccc4)N3[C@@H](c3ccccc3OCCO)[C@]13C(=O)Nc1ccc(C#CCCO)cc13)CC2`, for which the composite z-score in test [1] was 1.52; in [5], 1.61; in test [7], -0.0499; in test [8], 1.71; in test [9], 1.02; in test [10], -0.0531. The z-score in [2] was 2.11 (inactive); in test [3] it was -0.0834 (inactive); in test [4], 3.66 (inactive); in test [6], -0.302 (inactive).

With `Cc1ccc(S[C@]2(C(=O)O)CC(=O)N(C(C)C)[C@@H]2c2ccc(CO)cc2)cc1`, the composite z-score in [1] is 1.21; in test [5], -0.634; in test [7], -0.0719; in test [8], 0.306; in test [9], -0.229; in test [10] it was -0.134. Also, the z-score in [2] was -1.54 (inactive); in test [3], -0.916 (inactive); in test [4], -0.963 (inactive); in [6] it was 1.66 (inactive).

For `C=CCN(Cc1ccccc1)C(=O)C(c1cccs1)N(C(=O)/C=C\C(=O)O)c1ccc(CCOCCO)cc1` (stereo not given), the composite z-score in test [1] was -0.133; in test [5], -0.288; in test [7], -0.209; in test [8], -1.51; in test [9], -1.36; in [10], -0.32. Moreover, the z-score in test [2] was -1.22 (inactive); in [3], 0.246 (inactive); in [4] it was -0.391 (inactive); in test [6] it was 1.01 (inactive).

Regarding `CS(=O)(=O)CCOC(=O)C1=CC(CCCO)=CC(C2CC2)N(Cc2cc3c(cc2Br)OCO3)C=C1C(=O)OCCS(C)(=O)=O` (stereo not given), the composite z-score in test [1] was found to be 1.37; in test [5], 1.84; in [7] it was 0.0723; in [8] it was 0.39; in [9] it was 0.533; in test [10] it was 0.0423. Moreover, the z-score is -0.955 (inactive) in test [2], -1.87 (inactive) in [3], -1.32 (inactive) in test [4] and 0.102 (inactive) in test [6].

Turning to `CO[C@H]1O[C@H](CO)[C@@H](OC(=O)Nc2ccccc2-c2ccccc2)[C@H](OC(=O)Nc2ccccc2-c2ccccc2)[C@@H]1OC(=O)Nc1ccccc1-c1ccccc1`, the composite z-score in [1] was 1.54; in test [5] it was 2.96; in [7], -0.0569; in test [8], 0.761; in test [9], 1.08; in [10], -0.0757. The z-score in [2] is 1.95 (inactive); in test [3], 0.181 (inactive); in test [4], 7.28 (inactive); in [6] it was 1.59 (inactive).

In the case of `COCCOC(=O)N1C(=O)[C@@]2(c3cc(C#CC4=CCCCC4)ccc31)[C@H](c1ccc(OCCO)cc1)N1[C@H](c3ccccc3)[C@H](c3ccccc3)OC(=O)[C@H]1[C@@H]2C(=O)N1CCc2cc(OC)c(OC)cc2C1`, the composite z-score in test [1] was determined as 1.55; in test [5], 1.94; in test [7], 0.034; in [8], 0.921; in test [9] it was 1.06; in [10], 0.119. For the same compound, the z-score in test [2] was 2.47 (inactive); in [3], 0.535 (inactive); in test [4], 4.01 (inactive); in test [6] it was 1.96 (inactive).

`CCCCC(=C=CC[C@@H](O)c1cccc(OCCO)c1)C[C@@H](O)c1ccccn1`: the composite z-score in [1] is 1.55; in [5] it was 2.07; in test [7] it was -0.207; in test [8] it was 1.46; in test [9], 1.01; in test [10], -0.099. Moreover, the z-score in [2] is -0.937 (inactive); in [3], -0.606 (inactive); in test [4], -0.725 (inactive); in [6] it was 0.149 (inactive).

In the case of `C=CC[C@]1(C(N)=O)N=C(c2ccc(OCCCO)cc2)O[C@H]1c1ccccc1`, the composite z-score was 0.243 in test [1]; 2.17 in test [5]; 0.0493 in [7]; 0.201 in test [8]; -0.674 in [9]; -0.165 in test [10]. For the same compound, the z-score was -0.52 (inactive) in test [2], -0.0257 (inactive) in test [3], -0.953 (inactive) in test [4] and 0.0588 (inactive) in test [6].

`[N-]=[N+]=Nc1ccccc1C[C@@]1(C(=O)N2CCCCC2)N=C(c2ccc(OCCCO)cc2)O[C@@H]1c1ccccc1N=[N+]=[N-]`: the composite z-score was found to be 0.919 in [1]; 2.45 in test [5]; 0.605 in test [7]; 0.169 in [8]; 0.884 in test [9]; 0.29 in test [10]. Further, the z-score is -1.16 (inactive) in test [2], 0.123 (inactive) in test [3], 1.18 (inactive) in [4] and 0.799 (inactive) in test [6].

`CCN(CC)c1ccc(N2CC=CC34O[C@@H]5C=CCOC(=O)[C@@H]5[C@H]3C(=O)N(CCCCCCO)[C@@H]4C2=O)cc1` (stereo not given in full): the composite z-score is 0.933 in test [1]; 2.63 in test [5]; -0.192 in test [7]; -0.526 in test [8]; -0.136 in test [9]; -0.0987 in test [10]. Moreover, the z-score is -0.259 (inactive) in test [2], -0.53 (inactive) in test [3], -0.975 (inactive) in [4] and 2.24 (inactive) in test [6].

As to `O=C(NCCN1CCOCC1)[C@@H]1c2ccccc2C(=O)N(Cc2cc(C(F)(F)F)cc(C(F)(F)F)c2)[C@H]1c1ccc(CO)cc1`, the composite z-score in [1] is 1.56; in test [5], 2.37; in test [7], -0.0856; in [8], -0.901; in test [9] it was -0.578; in test [10] it was -0.0744. Moreover, the z-score was 0.764 (inactive) in test [2], -0.091 (inactive) in [3], 0.0371 (inactive) in test [4] and 0.339 (inactive) in test [6].

On to `C=CCNC(=O)[C@H]1[C@@H]2C(=O)O[C@@H](c3ccccc3)[C@@H](c3ccccc3)N2[C@@H](c2ccc(O)cc2)[C@]12C(=O)Nc1ccc(C#CCCO)cc12`, for which the composite z-score in [1] was 0.586; in [5] it was 1.97; in test [7], -0.0915; in test [8], -0.325; in test [9], -0.356; in test [10], -0.201. The z-score in [2] is 1.35 (inactive); in [3], 1.84 (inactive); in test [4], 1.13 (inactive); in [6], 0.515 (inactive).
